Assay outcomes: PubChem, National Center for Advancing Translational Sciences (NCATS)
This is one part of a sample in which hits are shown more often than they occur.
CHX counter: counter-screen for Shiga toxin inhibitors: cycloheximide protein synthesis inhibition; cell reporter, cycloheximide protein synthesis inhibition counterscreen; max response, %; actives 12% (n = 300,000); in the data active = max response mostly above about 13%, no sharp cut-off; inactive = mostly below about 14%; note: read at 38.3 µM for the half of the compounds with a filed dose; 0% is about no effect
TbPYK inhibitor: blocks Trypanosoma brucei pyruvate kinase | actives 0.12% (n = 410,000) | TbPYK enzyme, Kinase-Glo Plus ATP luminescence, 45 min | Potency, µM (top dose mostly 76.8 µM), for the others: at the highest dose activity, negative = inhibition, usual class: inhibitors; note: potency is the fitted concentration of half-maximal effect; % is set by controls: 0 for no effect and ±100 for the full control effect; nearly all actives have a fitted effect of over 50% in size
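Glycolytic pyruvate kinase of T. brucei was incubated with substrate, test compound and 130 uM ADP for 45 minutes at room temperature. Luminescent Kinase-Glo Plus signal was measured after 10 minutes.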
LmPK inh: blocks Leishmania mexicana pyruvate kinase activity | Q27686 | purified LmPK, Kinase-Glo ATP luminescence, 1 h | Potency, µM (doses to about 57.5 µM), inactives show top-dose activity change, negative = inhibition, usual class: inhibitors | actives 0.37% (n = 290,000); note: potency is the fitted concentration of half-maximal effect; % is set by controls: 0 for no effect and ±100 for the full control effect
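Purified LmPK (0.1 nM) with 0.5 mM PEP and 0.1 mM ADP in imidazole buffer pH 7.2 with MgCl2/KCl, 1 h at room temperature. ATP formed was read by luciferase luminescence and normalized to no-enzyme and uninhibited controls.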
Giardia FBPA inh: inhibitors of Giardia lamblia fructose-1,6-bisphosphate aldolase. actives 0.71% (n = 290,000). A8B2U2. purified Giardia FBPA. Potency, µM (highest dose often 59.6 µM), inactives show at the highest dose activity, negative = inhibition, actives largely listed as inhibitors; note: potency is the fitted concentration of half-maximal effect; % is set by controls: 0 for no effect and ±100 for the full control effect; nearly all actives have a fitted effect of over 55% in size
Target sequence (A8B2U2 whole entry, looked up): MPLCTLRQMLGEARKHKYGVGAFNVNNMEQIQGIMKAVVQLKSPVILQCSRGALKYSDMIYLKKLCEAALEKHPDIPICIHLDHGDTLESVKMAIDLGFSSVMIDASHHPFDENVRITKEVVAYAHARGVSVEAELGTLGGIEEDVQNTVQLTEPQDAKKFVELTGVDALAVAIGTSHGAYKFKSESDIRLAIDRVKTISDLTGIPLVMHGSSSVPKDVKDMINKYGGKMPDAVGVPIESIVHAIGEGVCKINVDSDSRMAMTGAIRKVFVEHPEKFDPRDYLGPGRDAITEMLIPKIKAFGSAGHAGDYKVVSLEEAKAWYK
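40 nM FBPA preincubated 10 min at RT with compound (up to 57.5 uM final), then substrate plus GAPDH/TPI/NAD/arsenate coupling and diaphorase/resazurin added. Fluorescence read after 20 min at RT, 525/598 nm.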
RE007 growth inh: less growth of the S. pombe RE007 Vpr strain; actives 0.21% (n = 360,000); AID 651644; Potency, µM (titrated, usually from 92.2 µM), for inactives: at the highest dose activity change, negative = less growth, usual class: inhibitors; S. pombe RE007 Vpr strain, BacTiter-Glo ATP luminescence, 24 h; active = well fitted falling curve with a large enough effect; inconclusive = small, poorly fitted or top-dose-only effect; inactive = no such curve, though single readings can be large or run the other way; note: potency is the fitted concentration of half-maximal effect; % is set by controls: 0 for no effect and ±100 for the full control effect; nearly all actives have a fitted effect of over 50% in size
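Fission yeast RE007 carrying one integrated HIV-1 vpr copy, seeded at OD 0.01 in PMG+AL medium with 23 nL pinned compound. Grown 24 h at 30 degrees; viability read by BacTiter-Glo luminescence after 5 min.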
Shiga inhibitor: blocks Shiga toxin action in Vero cells; Vero cells, Shiga toxin protein synthesis inhibition reporter; inhibition, % at 38.7 µM; actives 9.2% (n = 290,000); AID 2315; in the data active = inhibition mostly above about 28%, no sharp cut-off; inactive = mostly below about 43%; note: 0% is about no effect
* = called active by the depositor; ? = inconclusive; nt = no result shown; [ ] = dose if it differs, or a comment. Unless noted, calls come from the whole dose curve; as a rule, active = well fitted curve in the direction sought with a large enough effect; inconclusive = small, poorly fitted or top-dose-only effect, or another doubt; inactive = no such curve, though single readings can be large; an effect the other way counts as inactive or inconclusive.

SMILES | CHX counter | TbPYK inhibitor | LmPK inh | Giardia FBPA inh | RE007 growth inh | Shiga inhibitor
O=C(CCS(=O)(=O)c1ccc(F)cc1)Nc1nc(-c2ccncc2)cs1 | 6.8 | -26.9% | 0.4% | nt | -27.0% | 13.9
COc1ccc(C(=O)/C=C/Nc2ccc(S(=O)(=O)Nc3onc(C)c3C)cc2)cc1 | 43.5* | -6.3% | 1.5% | 21.9% | -20.3% | 77.0*
CN(C)c1ccc([C@@H]2[C@@H]([N+](=O)[O-])[C@H]3C=Cc4ccccc4N3[C@H]2C(=O)c2ccc(Cl)cc2)cc1 | 21.4* | -5.4% | -13.4% | -13.9% | ? | 21.6*
Cc1ccccc1CN1C(=O)c2ccccc2S(=O)(=O)c2ccc(C(=O)OCC3CCCO3)cc21 (configuration not stated) | nt | -1.1% | nt | nt | nt | nt
Cc1cccc(NC(=O)C2CCC(CNS(=O)(=O)c3csc(C(N)=O)c3)CC2)c1C (configuration not stated) | nt | -0.5% | nt | nt | nt | nt
C/C(N)=C(/C#N)C(=O)COC(=O)c1ccc(C)c(S(=O)(=O)N2CCCCC2)c1 | 10.2 | 0.8% | 8.8% | 11.0% | 16.3% | 8.1
CCc1nnc(NC(=O)C=C(C)C)s1 | 32.2* | 0.0% | 1.9% | 0.5% | -11.0% | 39.3*
CC(=O)Nc1cccc(NS(=O)(=O)c2c(C)noc2C)c1 | nt | 6.4% | nt | nt | 0.0% | nt
COc1ccc(-c2nc3n(c2C)CCC3)cc1 | 26.9* | -20.9% | -13.3% | -14.9% | -26.9% | 70.6*
CC(C)Oc1ccc(/C=N/NC(N)=S)cc1 | 60.9* | -10.4% | 1.2% | ? | 9.9% | 66.5*
CC(=O)Nc1cccc(-c2nc3ccc(NC(C)=O)cc3s2)c1 | 39.9* | 4.0% | -13.3% | -1.2% | 6.0% | 77.9*
CC1(C)CN=C(N(Cc2ccccc2)C(=O)Nc2ccccc2)S1 | 65.3* | -5.3% | -1.8% | 3.8% | -10.6% | 76.1*
CC(=O)Nc1ccc2c(c1Br)Cc1ccccc1-2 | nt | 1.1% | nt | nt | -18.4% | nt
O=C(O)c1cc(-n2[nH]c(=O)c3ccccc3c2=O)ccc1Cl | 43.5* | 2.0% | 3.2% | 4.4% | 10.9% | 148.4*
O=C(CSc1nnc(Nc2ccccc2)s1)Nc1ccc(S(=O)(=O)N2CCOCC2)cc1 | 6.8 | -9.5% | 3.3% | -2.0% | 16.2% | -3.6
COc1ccc(-c2cnnc(N/N=C/c3ccc(OC)c(OC)c3)n2)cc1 | 4.2 | -20.5% | 3.0% | 26.0% | -0.8% | 0.0
Fc1ccc2nc(Nc3nc4cc5c(cc4s3)OCCO5)sc2c1 | 62.1* | -6.3% | -6.0% | -0.6% | -17.4% | 25.2*
COC(=O)Cc1ccc2sc(-c3ccccc3)nc2c1 | 61.8* | ? | 14.1µM* | -5.5% | ? | 72.8*
O=C(NCCCO)c1ccc(CSc2nc3ccccc3[nH]2)cc1 | 10.7* | -7.9% | -5.1% | 0.8% | -9.0% | 31.1
COc1cccc(/C=C/C(=O)OCC(=O)Nc2ccc(Cl)cn2)c1 | -1.9 | nt | 10.7% | 3.6% | nt | -3.5
CCOc1c(Cl)cc(C(=O)Nc2cccc(C(=O)O)c2)cc1Cl | 43.3* | -1.6% | -2.1% | 10.7% | 19.7% | 69.3*
O=C1CCC(C(=O)N2CCCC2)CN1CCc1cccc(F)c1 (configuration not stated) | 14.1 | 0.0% | 3.4% | -9.7% | -22.2% | -7.9
CC(C)(C)c1ccc(C(=O)Nc2cnccn2)cc1 | 27.5* | 2.7% | -15.6% | -8.8% | -7.4% | 40.7*
O=C(Nc1nnc(-c2cccnc2)o1)c1ccccc1Cl | 9.2 | -0.8% | -4.8%[11.5 µM] | -1.4% | 12.9% | 18.1
CCC(CC)c1nnc(NC(=O)c2cc(-c3ccccc3)nc3ccccc23)s1 | 0.7 | 1.4% | -1.9% | 12.2% | 18.2% | 9.7
SMILES | CHX counter | TbPYK inhibitor | LmPK inh | Giardia FBPA inh | RE007 growth inh | Shiga inhibitor
CC1CCCCN1S(=O)(=O)c1ccc(C(=O)Nc2nnc(C3=COCCO3)o2)cc1 (configuration not stated) | 0.8 | -6.8% | 1.3% | nt | 14.9% | -9.7
COc1ccc(OC)c(CCNC(=O)Cn2ncc3c([nH]c4ccccc43)c2=O)c1 | nt | 2.1% | nt | nt | nt | nt
C=C[C@@]1(C)C[C@H](OC(=O)CSC(C)(C)CNC(=O)[C@@H](N)C(C)C)[C@@]2(C)C(C)CC[C@@]3(CCC(=O)[C@@H]32)[C@H](C)[C@H]1O (some centres not stated) | nt | 0.2% | nt | nt | nt | nt
Cc1ccc2c(c1)Cc1nc3ccccc3nc1-2 | 2.6 | ? | 17.8µM* | -23.7% | ? | 52.2
O=C(c1ccc2oc(CCc3ccccc3)nc2c1)N1CC[C@H](O)C1 | 38.2* | 0.4% | 5.4% | nt | 15.6% | 85.3*
CNC(=O)c1ccc2nc(Cc3ccccc3)oc2c1 | nt | -0.7% | nt | nt | nt | nt
